Compound activity: PubChem, several laboratories
BoNT A protease = BoNT A light chain protease inhibition; multiplex microsphere protease substrate cleavage, flow cytometry; 360,000 compounds, 0.17% hits; inhibition, % at 10 µM; note: plate controls were buffer without enzyme for full effect and enzyme alone for no effect
BoNT-F LC inh = inhibitors of Botulinum neurotoxin F light chain protease. Multiplex microsphere protease cleavage assay, flow cytometry. inhibition, % at 10 µM. 360,000 compounds, 0.22% hits. AID 588497; in the data active = inhibition above about 35%, passing the limit was not always enough; inconclusive = no clear call, values can overlap the other calls; note: plate controls were buffer without enzyme for full effect and enzyme alone for no effect
BJeLR lethal = kills HRASV12-expressing BJeLR cells. BJeLR (HRASV12) viability, CellTiter-Glo ATP luminescence, 48 h. inhibition, % (no concentration beside the values). 300,000 compounds, 0.17% hits. AID 1554; in the data active = inhibition above about 50%; inconclusive = no clear call, values can overlap the other calls
Anthrax LF prot = inhibitors of Bacillus anthracis lethal factor protease; P15917; multiplex microsphere protease cleavage assay, LF; inhibition, % at 10 µM; 360,000 compounds, 0.12% hits; AID 588501; note: plate controls were buffer without enzyme for full effect and enzyme alone for no effect
Bead autofluor = flagged as autofluorescent in microsphere protease counterscreen | compound autofluorescence counterscreen, microsphere flow cytometry; stronger effect = higher value | fluorescence intensity (concentration not given with the values) | 360,000 compounds, 3.1% hits | AID 624483; in the data active = fluorescence intensity above about 16000; inconclusive = no clear call, values can overlap the other calls
* hit, by the source's call; ? = inconclusive; . = not tested or not shown. Only some compounds are listed: those with a hit (about 3.5% of all), similar ones and a draw of the others. Cut-off read from the data, not from the text of the source, unless noted: active = inhibition above about 30%; inconclusive = no clear call, values can overlap the other calls; inactive = below that.

SMILES	BoNT A protease	BoNT-F LC inh	BJeLR lethal	Anthrax LF prot	Bead autofluor
CCCSc1nc2c(c(=O)[nH]c(=O)n2C)n1Cc1ccccc1	-3	-3	-2	12	4071
CC(=O)NCCn1c(SCC(=O)OCc2ccccc2)nc2ccccc2c1=O	5	18	6	15	6113
COC(=O)Cn1c2ccc(F)cc2c2nc(C)sc21	-1	-3	4	0	22219*
CCOC(=O)c1nn(-c2ccc(Cl)cc2)c2nc(-c3ccc(C)cc3)c(C#N)c(=O)n12	0	2	0	3	2938
Cn1cnnc1Sc1ccc(C(=O)NCCC23CC4CC(CC(C4)C2)C3)cc1[N+](=O)[O-]	0	-2	9	-1	2150
CCN(CC)S(=O)(=O)N1CCC(C(=O)NC2CCCc3ccccc32)CC1 (stereo not drawn)	5	6	7	0	20617*
CS(=O)(=O)N1CCC(C(=O)Nc2cccc(F)c2)CC1	4	39*	-22	-14	3978
C=CCNc1nc2cc(-c3ccccc3C)sc2c(=O)n1C	0	-3	.	5	4080
Cc1ccc(Nc2nc(N)nc(CN3CCN(Cc4ccc5c(c4)OCO5)CC3)n2)cc1Cl	-1	-5	-14	-4	23185*
COc1ccc(-c2cc(C(F)F)n3ncc(C(=O)N4CCN5CCCC5C4)c3n2)cc1 (stereo not drawn)	12	16	0	-16	17221*
COc1ccccc1Oc1ccc2c(c1)C(=O)N(c1ccc(Br)c3cccnc13)C2=O	1	8	-4	0	9821
FC(F)(F)c1nnc2c(Sc3ccc(Cl)cc3)nc3ccccc3n12	1	-5	59*	-14	5798
O=C(NCc1ccc2c(c1)OCO2)c1ccc(COc2cc(Cl)ccc2Cl)o1	10	18	-7	1	18111*
CS(=O)(=O)N(Cc1ccccc1)c1ccc(C(=O)NCc2cccnc2)cc1	0	0	-3	-1	4213
CCN(CC)c1ccc2nc3ccc(N)cc3[n+](-c3ccccc3)c2c1	34*	-40	.	1	3078
COc1ccc(C(=O)C2CCCN(Cc3c(O)cccc3OC)C2)cc1OC (stereo not drawn)	-3	37*	10	-18	4574
Cc1c(C(=O)N2CCCCC2)nn(-c2ccc(Cl)cc2)c(=O)c1C#N	0	-5	5	-6	4286
Cc1nnc(-c2cnn(-c3ccccc3)c2N)n1Cc1cccc(C(F)(F)F)c1	0	-1	-27	1	6402
CC(C)CNC(=O)C1CCN(CC2CCCCC2)CC1	1	15	-19	-2	3520
Cc1ccc(S(=O)(=O)Nc2c(NC3CCCCC3)c3ccccc3oc2=O)cc1	10	15	5	2	4151
CC1(C)Cc2ccccc2-c2nnc(SCC(=O)N3CCc4ccccc43)n21	-2	-3	-2	-3	24428*
COc1ccc(/C=C/c2nc3ccccc3n2C)cc1	0	-3	80*	4	2977
O=C(CN(Cc1ccc(F)cc1)C(=O)CCC(=O)Nc1ccccn1)NCCc1ccccc1	0	1	-17	3	3721
COC(=O)CC1OCC=C2CN3CCC45C6=CC(=O)C(=O)C([N+](=O)[O-])=C6NC4C1C2CC35 (stereo not drawn)	0	7	.	-6	3602
CCCn1cc(C(CC(=O)O)C(=O)O)c2ccccc21 (stereo not drawn)	-1	-2	-4	0	24400*
SMILES	BoNT A protease	BoNT-F LC inh	BJeLR lethal	Anthrax LF prot	Bead autofluor
CC(OC(=O)CN(C)S(=O)(=O)c1ccc(Cl)cc1)C(=O)Nc1ncc(Cl)cc1Cl (stereo not drawn)	0	-2	-15	-1	23244*
CN(c1ccccc1C(=O)Nc1ccc(S(=O)(=O)N2CCCCC2)cc1)S(C)(=O)=O	-2	-7	0	1	20379*
CCN(C(=O)c1ccnc(C(C)(C)C)c1)c1ccccc1	6	6	0	-3	21211*
Cc1ccc(Oc2ccc(NC(=O)C3=CC=CN4CCS(=O)(=O)N=C34)cc2)cc1	0	6	.	-4	?
C/C=C/c1ccc(OCCSc2nc(C)cc(=O)[nH]2)c(OC)c1	-6	-9	4	-1	17582*
CC1=C(C(=O)Nc2ccccc2)C(c2cccc([N+](=O)[O-])c2)Nc2nc3ccccc3n21 (stereo not drawn)	-3	-3	-2	-2	23880*
C/C(=C1/SC(N2CC(C)OC(C)C2)=NC1=O)c1ccccc1 (stereo not drawn)	-1	-1	-9	-4	19965*
CC(=O)Nc1cc(-c2nn(C)c(=O)c3ccccc23)ccc1N1CCCCC1	0	3	2	-2	16582*
Cc1ccc(C)c(-c2nnc(NC(=O)Cc3ccccc3)o2)c1	0	-4	-2	1	5926
